In PubChem BioAssay (NCI) one finds growth inhibition data, which are given here for 20 compounds.

The nature of assay [1]: NCI Yeast Anticancer Drug Screen. Data for the rad50 strain (AID 155).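 Note: 0% = growth of vehicle-only cultures of the same strain.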 Particulars: S. cerevisiae rad50 strain growth inhibition; at 50.0 µM; active compounds read high. In a few lines:
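Relative growth inhibition (compound vs vehicle) was measured in yeast with a defined repair-gene alteration.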

Assay [2] is described as follows: NCI Yeast Anticancer Drug Screen. Data for the mec2-1 strain (AID 157). Particulars: S. cerevisiae mec2-1 strain, at 50.0 µM, active compounds read high. In a few lines: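 Growth inhibition is read against vehicle-treated controls after compound exposure of the mec2-1 yeast strain, which is defective in DNA damage repair or cell cycle control.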
Assay [3] in a line: NCI Yeast Anticancer Drug Screen. Data for the sgs1 mgt1 strain (AID 161).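 Note: 0% = growth of cultures given vehicle only.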 Particulars: S. cerevisiae sgs1 mgt1 strain, at 50.0 µM, active compounds read high. In a few lines: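 This yeast growth screen uses a strain with defined DNA-repair lesions; compound-treated growth is compared with vehicle-treated growth.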
Assay [4] is described as follows: NCI Yeast Anticancer Drug Screen. Data for the cln2 rad14 strain (AID 165).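 Note: 0% = growth equal to vehicle treated cultures.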 The settings on record: S. cerevisiae cln2 rad14 strain, at 50.0 µM, active compounds read high. In a few lines:
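Growth inhibition, relative to vehicle-treated controls, is the read-out. The test organism is a yeast strain with defined genetic alterations, cln2 rad14.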

Assay [5] in a line: NCI Yeast Anticancer Drug Screen. Data for the bub3 strain (AID 167). The settings on record: S. cerevisiae bub3 mutant strain, at 50.0 µM, active compounds read high. In a few lines: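 Screening used yeast with an engineered genetic alteration affecting cell cycle control. Compound-exposed cultures were compared with vehicle cultures, and reduced growth was taken as inhibition.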

A short description of assay [6]: NCI Yeast Anticancer Drug Screen. Data for the mlh1 rad18 strain (AID 175). Particulars: S. cerevisiae mlh1 rad18 strain growth inhibition; at 50.0 µM; active compounds read high. Summed up:
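Cells of a genetically altered yeast strain, deficient in DNA damage repair, were treated with compound. Their growth was then compared with that of vehicle-treated cultures to give inhibition.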

Compounds without any hit were thinned out: in the full panel of roughly 79,000, 15% have a hit. Unmarked numbers belong to inactive results. Calls of active or inactive are those of the source. Cut-off read from the data, not from the text of the source: active = growth inhibition above about 70%; inactive = the rest.

Turning to `OC1CC2CCCCC2CC1Cl` (stereo not given), the growth inhibition in assay [1] was 6.15%; in assay [2] it was 1.35%; in assay [3] it was 0.7%; in assay [4] it was -16.6%; in assay [5], -19.1%; in assay [6], 5.5%.

`O=C(CN1C(=O)c2ccccc2C1=O)OCC1CCCN2CCCCC12` (stereo not given): the growth inhibition in assay [1] is 16.6%; in assay [2] it was -3.3%; in assay [3], 4.9%; in assay [4] it was -3.55%; in assay [5] it was -6.25%; in assay [6], -29.4%.

For the compound `CCN=C1SCCCS1`, the growth inhibition is -8.8% in assay [1]; -22.8% in assay [2]; -13.4% in assay [3]; -19.5% in assay [4]; -15.9% in assay [5]; -14.8% in assay [6].

Consider `O=C1C2CCC(C2)C1CN1CCOCC1` (stereo not given), for which the growth inhibition in assay [1] was -10.7%; in assay [2] it was 3.25%; in assay [3] it was -1.25%; in assay [4], 0.5%; in assay [5], -7.35%; in assay [6], -7.35%.

Turning to `NC(=S)c1ccncc1`, the growth inhibition is 6.5% in assay [1]; 8.15% in assay [2]; 13% in assay [3]; 12.7% in assay [4]; 5% in assay [5]; -27.4% in assay [6].

For the compound `Cc1cnc(N/N=C/c2c(CO)cnc(C)c2O)s1`, the growth inhibition in assay [1] was 20.6%; in assay [2], 9.85%; in assay [3] it was 7.25%; in assay [4], 11.6%; in assay [5], 2.75%; in assay [6], 23.6%.

For `COC(=O)C1=CCS(=O)(=O)C1`, the growth inhibition in assay [1] is -7.45%; in assay [2] it was -7.8%; in assay [3], -4.3%; in assay [4], 6.1%; in assay [5], 15%; in assay [6] it was -9.5%.

With `Cc1ccc(Nc2c3ccccc3nc3ccccc23)cc1C`, the growth inhibition is 98.8% (active) in assay [1]; 95.8% (active) in assay [2]; 97.7% (active) in assay [3]; 90.6% (active) in assay [4]; 90.2% (active) in assay [5]; 98.5% (active) in assay [6].

With `CNC(=O)C1CCC(CC2CCCCC2)CC1` (stereo not given), the growth inhibition in assay [1] is 45.4%; in assay [2], 49.5%; in assay [3], 77.1% (active); in assay [4], 11.2%; in assay [5], 42.8%; in assay [6], 38.5%.

Turning to `CCOc1cc2ccc3c4cc(OC)c(OC)cc4cnc3c2cc1OCC`, the growth inhibition in assay [1] was -16.9%; in assay [2], -17.4%; in assay [3] it was -12.7%; in assay [4], -0.4%; in assay [5], -9.4%; in assay [6], -18.9%.

`CCCCCCCCCCCCCCCO`: the growth inhibition in assay [1] was 0.45%; in assay [2], -20.4%; in assay [3], -2.45%; in assay [4], -7.35%; in assay [5], -7.25%; in assay [6], 8.4%.

As to `O=[N+]([O-])c1ccc(N=Cc2ccccc2O)c(O)c1`, the growth inhibition was 21.9% in assay [1]; -4.05% in assay [2]; 2.75% in assay [3]; -8.55% in assay [4]; 20.8% in assay [5]; -2.05% in assay [6].

For the compound `CC(=O)OCC(=O)[C@@]1(O)CC[C@H]2[C@@H]3C[C@H](Cl)C4=CC(=O)C=C[C@]4(C)[C@H]3C(=O)C[C@@]21C`, the growth inhibition was 15.4% in assay [1]; 3% in assay [2]; 47.5% in assay [3]; 49.5% in assay [4]; -7.75% in assay [5]; 39.5% in assay [6].

For `CCOC(=O)C1(c2ccccc2)CCNC(=O)CC1` (stereo not given), the growth inhibition in assay [1] was 7.65%; in assay [2] it was 8.2%; in assay [3], 16.2%; in assay [4], -14.1%; in assay [5], 13.5%; in assay [6], 8.6%.

`NC1Nc2ccccc2NC1=O` (stereo not given): the growth inhibition is 4.85% in assay [1]; 10.2% in assay [2]; 3.4% in assay [3]; -3.15% in assay [4]; 6.4% in assay [5]; 0.05% in assay [6].

In the case of `CC(C)CC(=O)Cc1nc2n(c1O)C(=N)N=N2`, the growth inhibition in assay [1] is -35.5%; in assay [2], -15.9%; in assay [3] it was -14.2%; in assay [4], -40.7%; in assay [5], -11.8%; in assay [6], -20.1%.

Take `COc1ccc(C(c2cc3c(cc2O)OCO3)N2CCN(C(c3ccc(OC)cc3)c3cc4c(cc3O)OCO4)CC2)cc1` (stereo not given): the growth inhibition in assay [1] is 17.1%; in assay [2], 0%; in assay [3], 5.05%; in assay [4] it was 15.1%; in assay [5] it was -1.65%; in assay [6], 19.8%.

Turning to `CCOc1c(OC)cc(-c2nc3n(n2)C(=O)C(CC)S3)cc1OC` (stereo not given), the growth inhibition is -15.6% in assay [1]; -17.4% in assay [2]; -41.3% in assay [3]; -4.85% in assay [4]; -3.65% in assay [5]; -4.2% in assay [6].

For `O=C(NCCCCCCNC(=O)N1CCCCC1)c1cccnc1`, the growth inhibition is -7.8% in assay [1]; -21.3% in assay [2]; -3.65% in assay [3]; -27.2% in assay [4]; 13.3% in assay [5]; -33.6% in assay [6].

As for `COc1ccc(/C(Cl)=C(\C=N/O)c2ccc(OC)c(OC)c2)cc1OC`, the growth inhibition was -8.45% in assay [1]; 11.9% in assay [2]; -0.7% in assay [3]; 2.05% in assay [4]; 8.15% in assay [5]; -7.45% in assay [6].
